Compound activity: PubChem, National Center for Advancing Translational Sciences (NCATS)
This is a sample that favours compounds with a hit; in the whole collection about 1.4% have one here.
p53 reactivator – restores transcriptional activity of mutant p53 | H1299 p53-A138V BP100-luciferase reporter, luminescence, 24 h | Potency, µM (titrated, usually from 92.2 µM), usual class: activators | 0.063% of 320,000 active; note: nearly all actives have a fitted effect of over 45% in size
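p53-null H1299 cells stably carrying temperature-sensitive p53-A138V and a BP100-luciferase reporter were pinned with compounds (4-point, 1:5 series) and held 24 hrs at 37 deg C. Luminescence was read 10 min after detection reagent.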
BRCA1 expr up – BRCA1 expression activation; MCF7-BRCA1-FFLuc reporter, luminescence, 48 h; response scale: scaled: vehicle 0%, 10 µM genistein 100%; Potency, µM (highest dose often 46.1 µM), most hits filed as activators; 1.1% of 380,000 active; AID 624202; note: nearly all actives have a fitted effect of over 80% in size
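Cells: MCF7-BRCA1-FFLuc, 2000/well. Exposure: 48 h, 37 °C, 5% CO2. Read: luminescence, 15 min post-substrate. Controls: genistein 10 microM (maximal activation), DMSO (neutral).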
uPA surface inh – inhibitors of cell surface uPA generation | cell surface uPA generation assay, qHTS | 0.31% of 330,000 active | Potency, µM (series often up to 38.3 µM), actives largely listed as inhibitors | AID 540303; active = well fitted inhibition curve with a large enough effect; inconclusive = small, poorly fitted or top-dose-only effect; inactive = no such curve, though single readings can be large or run the other way; tested in mouse RAW 264.7 cells; note: nearly all actives have a fitted effect of over 55% in size
TCR act – activators of T cell receptors; AID 504894; primary human leukocytes, anti-CD3, IL-2 HTRF, 48 h; 330,000 tested, under 10 active; Potency, µM (series often up to 9.22 µM), hits mostly activators
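1) Mix primary human leukocytes, a-CD3 beads and compound. 2) Incubate 48 hr. 3) Add HTRF IL-2 reagents (a-IL-2-K, a-IL-2-d2).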
IL2 activator – IL-2 activation. 0.065% of 360,000 active. activation, % (series mostly up to about 46 µM). IL-2 activation reporter assay, cell-based qHTS; stimulated with anti-CD3/CD4/CD28 beads; in transgenic mouse T cells; in the data active = activation above about 50%; inconclusive = mostly about 30% to 49%
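EGFP and DsRed fluorescence is measured by plate cytometry in unstimulated transgenic mouse T cells exposed to compound for 60 minutes, then stimulated 18 hours at 37 degrees C with anti-CD3/anti-CD4 beads plus anti-CD28.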
Hits are given with their value; - = inactive; ? = inconclusive; . = no result given. Unless noted, calls come from the whole dose curve; as a rule, active = well fitted curve in the direction sought with a large enough effect; inconclusive = small, poorly fitted or top-dose-only effect, or another doubt; inactive = no such curve, though single readings can be large; an effect the other way counts as inactive or inconclusive.

SMILES	p53 reactivator	BRCA1 expr up	uPA surface inh	TCR act	IL2 activator
Cc1nc(-c2ccc(NC(=O)Cc3ccccc3)cc2)cs1	-	8.9µM	-	-	-
Cc1ccc(C2N=C(Nc3nc4ccccc4o3)NC3=C2C(=O)CC(C)(C)C3)cc1 (centres undefined)	.	-	.	.	.
Nc1nn(-c2ccccc2)nc1C(=O)OCc1ccccc1Br	.	-	.	.	.
CNC[C@H](CC1CCCCC1)NC[C@H](CO)NCCc1cccc(C(F)(F)F)c1	-	-	7.9µM	-	-
COc1ccc(-c2noc(CSc3nnc(Cc4ccccc4)n3-c3ccc(F)cc3)n2)cc1	.	-	.	.	.
CCCCc1ccc(NC(=O)CC(C)(C)C)cc1	?	13µM	-	-	-
CCOc1ccc(OCC)c(Nc2cc(C)nc3nc(-c4ccco4)nn23)c1	.	-	.	.	.
CCN1CCc2c(sc(NC(=S)NC(=O)c3cccc(F)c3)c2C(N)=O)C1	.	-	.	.	.
COc1cccc(C(=O)Nc2ccc(F)c(F)c2F)c1	-	3.55µM	-	-	-
CS(=O)(=O)c1ccc(C(=O)OCC(=O)N2CCc3ccccc32)cc1[N+](=O)[O-]	.	-	.	.	.
O=C(CCCn1c(=O)c2ccccc2n(Cc2ccc(F)cc2Cl)c1=O)NCCc1ccc(Cl)cc1	.	-	.	.	.
Nc1cc(Cl)nc(N/N=C/c2ccccc2[N+](=O)[O-])n1	-	11.2µM	-	-	-
O=S(=O)(c1ccccc1)N1CCN(c2nc3ccccc3s2)CC1	-	-	-	-	-
S=c1[nH]nc(SCc2ccccc2)c2[nH]cnc12	.	3.55µM	-	-	-
CC(C)C(=O)Nc1nnc(NC(=S)Nc2ccccc2)s1	-	10µM	-	-	-
COc1ccc(-c2nn3c(-c4cc(-c5ccccc5)n[nH]4)nnc3s2)cc1	.	-	.	.	.
CCOC(=O)N/N=C\c1ccc(OC/C=C/c2ccccc2)cc1	?	8.91µM	-	-	-
O=C(Nc1ccc2c(c1)CCC2)c1cnccn1	?	3.55µM	.	-	-
CC1CCc2sc(C(=O)NCc3ccccn3)cc2C1 (centres undefined)	-	11.2µM	-	-	-
CC(NC(=O)c1ccco1)C(=O)Nc1nccs1 (centres undefined)	-	-	-	-	-
OC(c1ccc(F)cc1)c1nc(-c2cnc3ccccc3c2)cs1 (centres undefined)	.	11.2µM	.	.	-
Nc1ccc(-c2nc3ccc(N)cc3o2)cc1	-	-	7.94µM	-	-
COc1cccc(NC(=O)CN(C)C(=O)CNC(=O)c2sc3ccccc3c2Cl)c1	?	?	-	-	-
CC(=O)c1ccc2oc3ccccc3c(=O)c2c1	-	7.94µM	-	-	-
O=C(COc1ccccc1C(=O)Nc1ccccc1)Nc1ccc2ccccc2c1	.	-	.	.	.
SMILES	p53 reactivator	BRCA1 expr up	uPA surface inh	TCR act	IL2 activator
O=C(OC(c1ccccc1)c1nccc2ccccc12)c1cccc([N+](=O)[O-])c1 (centres undefined)	?	7.1µM	-	-	-
COCCCNC(=O)c1ccc(Cn2c(=O)c3ccccc3n(CC(N)=O)c2=O)cc1	.	-	.	.	.
CCN(CC)C(=O)CSc1nc(-c2ccccc2)cc(-c2ccc(OC)cc2)c1C#N	.	-	.	.	.
O=c1cccc2n1Cc1cc3ccccc3nc1-2	?	?	7.9µM	-	-
COc1ccccc1N1CCN(c2ncccc2-c2nc(-c3ccc(Cl)cc3)no2)CC1	.	-	.	.	.
O=C(CSc1ncc(-c2ccc(F)cc2)[nH]1)N1CCCCC1	?	11.2µM	-	-	-
Cc1ccc(NC(=O)C2CCN(S(=O)(=O)c3cccs3)CC2)cc1C	-	-	-	-	-
COc1ccc(C(=O)OCC(=O)c2ccc[nH]2)c(OC)c1	?	8.91µM	-	-	-
COc1ccc2c(=O)c3ccccc3oc2c1	?	?	?	-	-
Cc1ccc(Sc2ccc(N3CCCC(C(=O)Nc4ccc(F)cc4F)C3)nn2)cc1 (centres undefined)	.	-	.	.	.
Nc1nc(N)nc(COc2ccccc2)n1	-	4.5µM	-	-	-
COc1ccc(Cl)cc1-c1nc(-c2ccc(NC(=O)c3ccncc3)cc2)no1	.	-	-	-	-
O=C(Nc1ccc(-c2ccccc2)cc1)c1ccccc1	.	-	-	-	-
N/C(=N\OC(=O)c1ccc(Cl)cc1)c1cccnc1	?	?	-	-	-
Cc1cc(NC(=O)CSc2nc(C(C)(C)C)nc3ccccc23)no1	-	-	?	-	-
COc1ccc(OCCSc2ncnc3nc[nH]c23)cc1	?	?	?	-	-
CC(=O)NC(=S)Nc1ccc(NC(=O)c2cccs2)cc1	?	-	-	-	-
COC(=O)[C@@H](C)NC(=O)c1ccc2oc(CCc3ccccc3)nc2c1	.	11.2µM	-	-	-
Clc1ccc(-c2nnc(-c3ccco3)o2)cc1	?	5.62µM	-	-	-
O=C(CSc1nc2cc(C(=O)NC3CCCC3)ccc2c(=O)n1CC1CCCO1)c1ccc(F)cc1 (centres undefined)	.	-	.	.	.
COc1ccc(C(=O)COc2ccccc2C#N)cc1	31.6µM	-	-	-	-
COC(=O)c1ccc(COc2ccc(C)cc2[N+](=O)[O-])o1	-	5.6µM	-	-	-
O=C(NN=Cc1ccc2c(c1)OCO2)C1CC1	.	7.08µM	-	-	-
Cc1ccc(C(=O)CC(Nc2ccc(F)cc2)c2ccccc2)cc1 (centres undefined)	17.8µM	-	-	-	-
COc1cc(/C=N/n2cnnc2)ccc1OCc1ccccc1	-	-	-	-	-
SMILES	p53 reactivator	BRCA1 expr up	uPA surface inh	TCR act	IL2 activator
Oc1ccccc1/C=N/N1CCN(c2ccccn2)CC1	-	10µM	-	-	-
Cc1ccc(NC(=O)COc2ccc3c(c2)OCO3)c(Cl)c1	-	14µM	-	-	-
COc1ccc(NS(=O)(=O)c2cc(NC(=O)c3ccc(=O)[nH]c3)ccc2C)cc1	-	-	-	.	-
Fc1ccc(Cc2nnc(-c3cccs3)o2)cc1	?	10µM	-	-	-
COc1cccc(NC(=O)COc2ccccc2C(=O)Nc2ccccc2)c1	.	-	.	.	.
CCOc1ccccc1NC(=O)CSc1nc2c(oc3ccccc32)c(=O)n1-c1ccc(F)cc1	.	-	.	.	.
COC(=O)c1ccc(CC(=O)c2nc3ccccc3s2)cc1	?	-	-	-	-
CCOC(=O)CSc1ncnc2c1cnn2-c1ccccc1	-	-	-	.	-
CCOc1ccc(-c2noc(-c3cccnc3)n2)cc1OC	?	8.91µM	-	-	-
C(=C\c1ccco1)/c1nc2ccccc2[nH]1	-	-	7.1µM	-	-
Cc1cccc(Cn2cc(C(=O)Nc3ccc(S(N)(=O)=O)cc3)ccc2=O)c1	.	-	.	.	.
